Inconclusive results are not listed. Unmarked numbers belong to inactive results. Calls of active or inactive are those of the source. Calls come from the whole dose curve; as a rule, active = well fitted cell-killing curve with a large enough effect in the repeat runs; inconclusive = weak or mixed curves, or effect the other way; inactive = flat fitted curve, though single readings scatter.
test: qHTS RealTime-Glo MT Cell Viability Assay in HepG2 cells - 40 hour (AID 1224870); settings: RealTime-Glo luminescence; series mostly up to 76.8 µM; activity change, negative = cytotoxic: at the top concentration; note: nearly all actives have a fitted effect of over 50% in size
Text: National Center for Advancing Translational Sciences [NCATS]
NIH Chemical Genomics Center [NCGC]
U.S. Environmental Protection Agency [EPA]
National Institutes of Environmental Health Sciences [NIEHS]
National Toxicology Program [NTP]
U.S. Food and Drug Administration [FDA]
Measure of cell viability is critical in the cell-base assay. Analysis of cell viability is necessary for the characterization of cell responses to cytotoxic drugs and environmental stress. A RealTime-Glo MT Cell Viability Assay to monitor cell viability in real time of continues cell culture during 40 hours of compound treatment was used to screen Tox21 10K library compounds in HepG2 cells. The RealTime-Glo MT Cell Viability Assay is a nonlytic, homogeneous, bioluminescent method to measure cell viability in real time using a simple, plate-based method. The assay involves adding NanoLuc luciferase and a cell-permeant prosubstrate to cells in culture. Viable cells reduce the proprietary prosubstrate to generate a substrate for NanoLuc luciferase. This substrate diffuses from cells into the surrounding culture medium, where it is rapidly used by the NanoLuc Enzyme to produce a luminescent signal. The signal correlates with the number of viable cells, making the assay well suited for cytotoxicity studies.
Tox21 Assay Protocol Summary:
The mixture of HepG2 cell suspension and reagents were dispensed at 600cells/6 ul/well in 1536-well tissue culture treated black solid bottom plates using a Multidrop dispenser. After the assay plates were incubated at a 37 C/5% CO2 incubator for 5 hours, 23 nL of compounds dissolved in DMSO, positive and negative controls was transferred to the assay plate by a pintool work station. The plates were incubated at 37 C for 40 hours. The luminescence intensity were measured at 0h, 8h, 16h, 24h, 32h and 40h time points using ViewLux plate reader during compound treatment.
% is set by controls: 0 for no effect and ±100 for the full control effect; potency is the fitted concentration of half-maximal effect.

SMILES	activity change, negative = cytotoxic	Potency
O=C(Nc1ccccc1-c1ccc(Cl)cc1)c1cccnc1Cl	-0.105%	–
O=[N+]([O-])c1c(Cl)c(Cl)cc(Cl)c1Cl	-9.45%	–
N#Cc1cc([N+](=O)[O-])ccc1N	-2.6%	–
CC(c1ccccc1)(c1ccc(O)cc1)c1ccc(O)cc1	8.26%	–
Clc1ccccc1-c1ccccc1Cl	3.96%	–
CCN(CC)C(=O)Cl	-4.89%	–
ClC(Cl)=C(c1ccc(Cl)cc1)c1ccccc1Cl	8.42%	–
COc1cc(OC)c(OC)cc1C=O	-11.3%	–
CN1CSC(=S)N(C)C1	–	12.3 µM (active)
COc1ccc(C(c2ccc(OC)cc2)C(Cl)(Cl)Cl)cc1	1.6%	–
Cc1ccc(N(SC(F)(Cl)Cl)S(=O)(=O)N(C)C)cc1	–	9.77 µM (active)
Nc1ccc([N+](=O)[O-])cc1	-0.613%	–
Cc1cc(C(C)(C)c2ccc(O)c(C)c2)ccc1O	-8.09%	–
Oc1c(I)cc(I)cc1I	5.96%	–
CO/C=C(/C(=O)OC)c1ccccc1Oc1cc(Oc2ccccc2C#N)ncn1	-8.46%	–
Cc1ccc2nc3sc(=O)sc3nc2c1	-11.2% [at 15.8 µM]	–
CNC(=O)Oc1cc(C)c(SC)c(C)c1	11.8%	–
CCOC(=O)C(O)(c1ccc(Cl)cc1)c1ccc(Cl)cc1	–	inactive
O=C(c1ccccc1)C(Cl)Cl	-0.0696%	–
C[C@]12CC[C@@H](O)C[C@@H]1CC[C@@H]1[C@@H]2CC[C@]2(C)C(=O)CC[C@@H]12	13.7%	–
Cc1cc(C)c(C(=O)P(=O)(c2ccccc2)c2ccccc2)c(C)c1	4.58%	–
O=C1C(I)=CC(=C(c2cc(I)c(O)c(I)c2)c2ccccc2C(=O)O)C=C1I	1.57% [at 35.3 µM]	–
OC(Cc1ccccc1Cl)(Cn1[nH]cnc1=S)C1(Cl)CC1 (stereo not given)	16.2%	–
O=S(=O)(C(Cl)(Cl)Cl)C(Cl)(Cl)Cl	–	34.7 µM (active)
c1ccc2c(c1)Sc1ccccc1N2CC1CN2CCC1CC2 (stereo not given)	–	21.3 µM (active)

Source: PubChem BioAssay (Tox21)
